Reference: PubChem BioAssay (EPA / NIEHS)
The source made the active and inactive calls. Rule for the calls: active = hit-call score of the fitted dose curve at least 0.9, where 1 is the maximum; inconclusive = response in the unintended direction; inactive = score below 0.9.

Target: Peroxisome proliferator-activated receptor gamma (Homo sapiens) (UniProt P37231)
Test: OT_PPARg_PPARgSRC1_1440: Odyssey Thera (OT) 24-hour Protein-Complementation Assay for Peroxisome Proliferator-activated Receptor Gamma/ SRC-1 Co-activator (AID 2283388);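 note: nuclear to cytoplasmic ratio of reconstituted Venus YFP fluorescence in fixed imaged cells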
Outline: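 Readout: nuclear-to-cytoplasmic 488 nm fluorescence ratio, ≥350 cells per image, 8 images per well, after 24 h compound exposure of HEK293T expressing PPARg/SRC-1 split-YFP fusions. Activity fitted in positive direction against DMSO.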

Sequence of Peroxisome proliferator-activated receptor gamma (Homo sapiens) (P37231 whole entry, looked up): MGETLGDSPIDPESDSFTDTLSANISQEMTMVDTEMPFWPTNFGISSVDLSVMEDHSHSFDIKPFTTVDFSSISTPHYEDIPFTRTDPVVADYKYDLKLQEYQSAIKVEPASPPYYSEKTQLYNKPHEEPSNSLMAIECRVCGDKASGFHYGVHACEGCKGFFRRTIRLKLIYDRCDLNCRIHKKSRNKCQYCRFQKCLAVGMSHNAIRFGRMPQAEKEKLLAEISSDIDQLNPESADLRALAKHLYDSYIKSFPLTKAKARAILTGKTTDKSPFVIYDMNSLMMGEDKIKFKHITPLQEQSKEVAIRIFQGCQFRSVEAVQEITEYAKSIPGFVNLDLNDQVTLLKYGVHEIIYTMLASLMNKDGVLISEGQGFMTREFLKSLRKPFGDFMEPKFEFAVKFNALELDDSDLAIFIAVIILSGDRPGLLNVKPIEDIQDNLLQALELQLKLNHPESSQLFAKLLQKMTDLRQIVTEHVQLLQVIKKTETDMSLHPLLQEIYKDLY

Structure (SMILES) | outcome
CCOP(=S)(Oc1cnc(C(C)(C)C)nc1)OC(C)C (stereo not drawn) | inactive
C#CCC1=C(C)C(OC(=O)C2C(C=C(C)C)C2(C)C)CC1=O (stereo not drawn) | inactive
CCCSP(=O)(OCC)SCCC | inactive
C[Si](Cn1cncn1)(c1ccc(F)cc1)c1ccc(F)cc1 | inactive
CNC(=O)ON=C(C)SC | inactive
CNc1cnn(-c2cccc(C(F)(F)F)c2)c(=O)c1Cl | inactive
CCCCSP(=O)(SCCCC)SCCCC | inactive
CCOC(=O)CC(SP(=O)(OC)OC)C(=O)OCC (stereo not drawn) | inactive
CCCCOC(=O)[C@@H](C)Oc1ccc(Oc2ccc(C#N)cc2F)cc1 | inactive
CCCSP(=O)(OCC)Oc1ccc(Br)cc1Cl (stereo not drawn) | inactive
CON=C(C(=O)OC)c1ccccc1CON=C(C)c1cccc(C(F)(F)F)c1 | inactive
CCC(CC)Nc1c([N+](=O)[O-])cc(C)c(C)c1[N+](=O)[O-] | inactive
CSc1nc(NC(C)C)nc(NC(C)C)n1 | inactive
CNC(=O)ON=C(SC)C(=O)N(C)C | inactive
CCNc1nc(Cl)nc(NC(C)(C)C#N)n1 | inactive
O=c1ccc(=O)[nH][nH]1 | inactive
S=C1NCCN1 | inactive
CC(COc1ccc(Oc2ccccc2)cc1)Oc1ccccn1 (stereo not drawn) | inactive
CCOP(=S)(OCC)OC(Cl)C(Cl)(Cl)Cl (stereo not drawn) | inactive
COc1cccc(C(=O)NN(C(=O)c2cc(C)cc(C)c2)C(C)(C)C)c1C | inactive
CCc1cccc(C)c1N(C(=O)CCl)C(C)COC (stereo not drawn) | inactive
CN(C)C(=O)Nc1cccc(C(F)(F)F)c1 | inactive
CCCCN(CC)c1c([N+](=O)[O-])cc(C(F)(F)F)cc1[N+](=O)[O-] | inactive
